Records with an inconclusive call do not appear. Active and inactive are the calls of the source. The call rests on the fitted dose curve; in most records, active means well fitted cell-killing curve with a large enough effect; inconclusive means small, poorly fitted or top-dose-only effect, or effect the other way; inactive means flat fitted curve, though single readings scatter.
Experiments:
Experiment in all cases: Primary qHTS to identify gynecologic anti-cancer compounds using libraries of approved drugs and bioactive compounds (AID 1345084); further: nearly all actives have a fitted effect of over 55% in size
[1] = system: C33A; details: Gynecologic cancer cell panel viability, ATPlite luminescence, 48 h; series mostly up to 57.5 µM
Summary of the method: (§1)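 Cytotoxicity screen measuring ATP content by luciferase luminescence. Each compound is applied at five concentrations for 48 h at 37 C with 5% CO2.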

[2] = system: CASKI; details: Gynecologic cancer cell panel viability, ATPlite luminescence, 48 h; series mostly up to 57.5 µM
Summary of the method: as §1

[3] = system: Es-2; details: Gynecologic cancer cell panel viability, ATPlite luminescence, 48 h; series mostly up to 57.5 µM
Summary of the method: as §1

[4] = system: HeLa; details: Gynecologic cancer cell panel viability, ATPlite luminescence, 48 h; series mostly up to 57.5 µM
Summary of the method: as §1

[5] = system: Hek293T; details: Gynecologic cancer cell panel viability, ATPlite luminescence, 48 h, control line for the selectivity index; series mostly up to 57.5 µM
Summary of the method: as §1

[6] = system: JEG-3; details: Gynecologic cancer cell panel viability, ATPlite luminescence, 48 h; series mostly up to 57.5 µM
Summary of the method: as §1

[7] = system: OV90; details: Gynecologic cancer cell panel viability, ATPlite luminescence, 48 h; series mostly up to 57.5 µM
Summary of the method: as §1

[8] = system: PA-1; details: Gynecologic cancer cell panel viability, ATPlite luminescence, 48 h; series mostly up to 57.5 µM
Summary of the method: as §1

[9] = system: Tov-21-G; details: Gynecologic cancer cell panel viability, ATPlite luminescence, 48 h; series mostly up to 57.5 µM
Summary of the method: as §1

[10] = system: Tov112D; details: Gynecologic cancer cell panel viability, ATPlite luminescence, 48 h; series mostly up to 57.5 µM
Summary of the method: as §1

[11] = system: SKOV3; details: Gynecologic cancer cell panel viability, ATPlite luminescence, 48 h; series mostly up to 57.5 µM
Summary of the method: as §1

Measured: Potency

C=C(C)[C@@H]1CC[C@]2(C(=O)O)CC[C@]3(C(=O)O)[C@H](CCC4[C@@]5(C)CCC(=O)C(C)(C)C5CC[C@]43C)C12 (some centres not stated)
inactive: [1] | [2] | [3] | [4] | [5] | [6] | [7] | [8] | [9] | [10]

COc1ccc([C@H](Cc2ccncc2)c2ccccc2)cc1OC1CCCC1
inactive: [1] | [2] | [3] | [4] | [5] | [6] | [7] | [8] | [11] | [9] | [10]

C[C@@H](NC(=O)c1ccc(C#Cc2cccc(F)c2)cn1)C(C)(C)O
inactive: [1] | [2] | [3] | [4] | [5] | [6] | [7] | [8] | [11] | [9] | [10]

CC(C)(O)/C=C/C(=O)[C@](C)(O)[C@H]1[C@H](O)C[C@@]2(C)[C@@H]3CC=C4[C@@H](C[C@H](O[C@@H]5O[C@H](CO)[C@@H](O)[C@H](O)[C@H]5O)C(=O)C4(C)C)[C@]3(C)C(=O)C[C@]12C
inactive: [1] | [2] | [3] | [4] | [5] | [6] | [7] | [8] | [9] | [10]

C[C@@H](O[C@H]1OCCN(Cc2nn(P(=O)(O)O)c(=O)[nH]2)[C@H]1c1ccc(F)cc1)c1cc(C(F)(F)F)cc(C(F)(F)F)c1
inactive: [1] | [2] | [3] | [4] | [5] | [6] | [7] | [8] | [11] | [9] | [10]

Cc1cc2c(N3CCCC3)nc(N3CCCC3)nc2n1C
inactive: [1] | [2] | [3] | [4] | [5] | [6] | [7] | [8] | [11] | [9] | [10]

NCC(CNc1nc(Nc2cccc(NC(=O)N3CCCC3)c2)ncc1I)C(=O)c1cccs1 (configuration not stated)
inactive: [1] | [2] | [3] | [4] | [5] | [6] | [7] | [8] | [11] | [9] | [10]

CN(C)CCOc1cc(NS(=O)(=O)c2c(Cl)cc(C(F)(F)F)cc2Cl)ccc1Cl
inactive: [1] | [2] | [3] | [4] | [5] | [6] | [7] | [8] | [11] | [9] | [10]

C=CC(C)(O)CC[C@@H]1[C@@]2(C)CCCC(C)(C)C2CC[C@@]1(C)O (some centres not stated)
inactive: [1] | [2] | [3] | [4] | [5] | [6] | [7] | [8] | [9] | [10]

CCO[C@H]1CN(C2CCC(O)(c3ccc4c(c3)OCO4)CC2)C[C@@H]1NC(=O)CNC(=O)c1cccc(C(F)(F)F)c1 (some centres not stated)
inactive: [1] | [2] | [3] | [4] | [5] | [6] | [7] | [8] | [9] | [10]

Cn1cc(-c2ccc3c(c2)CCN3C(=O)Cc2cccc(C(F)(F)F)c2)c2c(N)ncnc21
inactive: [1] | [2] | [3] | [4] | [5] | [6] | [7] | [8] | [10]

O=C(Nc1ccc(CN2CCOCC2)cc1)c1ccc(-c2cccc(Cl)c2)o1
inactive: [1] | [2] | [3] | [4] | [5] | [6] | [9] | [10]

CN(C)CCN(Cc1ccccc1)C(=O)c1cc(-c2ccc(F)cc2)n2nc(C(C)(C)C)cc2n1
inactive: [1] | [2] | [3] | [4] | [5] | [6] | [9] | [10]

O=C(Nc1ccc(-c2ccc(Cl)c(Cl)c2)cc1)C1=C(O)c2ccccc2S(=O)(=O)N1
inactive: [1] | [2] | [3] | [4] | [6] | [7] | [11] | [9] | [10]

CCCc1cc(C)[nH]c(=O)c1CNC(=O)c1cc(-c2ccc(N3CCN(C(C)C)CC3)nc2)cc2c1cnn2C(C)C
inactive: [1] | [2] | [3] | [4] | [5] | [9] | [10]

CO[C@H]1C[C@@H]2CC[C@@H](C)[C@@](O)(O2)C(=O)C(=O)N2CCCC[C@H]2C(=O)O[C@H]([C@@H](C)C[C@@H]2CC[C@@H](O)[C@H](OC)C2)CC(=O)[C@H](C)/C=C(\C)[C@@H](O)[C@@H](OC)C(=O)[C@H](C)C[C@H](C)/C=C/C=C/C=C/1C
inactive: [1] | [2] | [3] | [4] | [5] | [6] | [11] | [10]

O=C(Nc1ccc(-n2nc(C(F)(F)F)cc2C(F)(F)F)cc1)c1ccncc1F
inactive: [1] | [2] | [3] | [4] | [5] | [6] | [7] | [11] | [9] | [10]

COc1cc2nc(N3CCN(C(=O)c4ccco4)C4CCCCC43)nc(N)c2cc1OC (configuration not stated)
inactive: [1] | [2] | [3] | [4] | [5] | [6] | [7] | [10]

N#Cc1ccc(-c2ccc(S(=O)(=O)Nc3cccc(N)n3)cc2)cc1
inactive: [1] | [2] | [3] | [4] | [6] | [7] | [8] | [9] | [10]

Reference: PubChem BioAssay (NCATS)
